Common to all, as to design: scale not given: direction of the effect not stated beside the values
Assay [1] has as its target Protein translocase subunit SecA (Escherichia coli (strain K12)) (UniProt P10408). Put plainly: Assay to Identify E. coli SecA ATPase Inhibitors. The format is functional. The note with it: 30 µM.
Assay [2] addresses T1, Ubiquitin-activating enzyme e1, putative (Leishmania donovani (strain BPK282A1)) (UniProt E9BSI1).
T1 sequence (whole entry): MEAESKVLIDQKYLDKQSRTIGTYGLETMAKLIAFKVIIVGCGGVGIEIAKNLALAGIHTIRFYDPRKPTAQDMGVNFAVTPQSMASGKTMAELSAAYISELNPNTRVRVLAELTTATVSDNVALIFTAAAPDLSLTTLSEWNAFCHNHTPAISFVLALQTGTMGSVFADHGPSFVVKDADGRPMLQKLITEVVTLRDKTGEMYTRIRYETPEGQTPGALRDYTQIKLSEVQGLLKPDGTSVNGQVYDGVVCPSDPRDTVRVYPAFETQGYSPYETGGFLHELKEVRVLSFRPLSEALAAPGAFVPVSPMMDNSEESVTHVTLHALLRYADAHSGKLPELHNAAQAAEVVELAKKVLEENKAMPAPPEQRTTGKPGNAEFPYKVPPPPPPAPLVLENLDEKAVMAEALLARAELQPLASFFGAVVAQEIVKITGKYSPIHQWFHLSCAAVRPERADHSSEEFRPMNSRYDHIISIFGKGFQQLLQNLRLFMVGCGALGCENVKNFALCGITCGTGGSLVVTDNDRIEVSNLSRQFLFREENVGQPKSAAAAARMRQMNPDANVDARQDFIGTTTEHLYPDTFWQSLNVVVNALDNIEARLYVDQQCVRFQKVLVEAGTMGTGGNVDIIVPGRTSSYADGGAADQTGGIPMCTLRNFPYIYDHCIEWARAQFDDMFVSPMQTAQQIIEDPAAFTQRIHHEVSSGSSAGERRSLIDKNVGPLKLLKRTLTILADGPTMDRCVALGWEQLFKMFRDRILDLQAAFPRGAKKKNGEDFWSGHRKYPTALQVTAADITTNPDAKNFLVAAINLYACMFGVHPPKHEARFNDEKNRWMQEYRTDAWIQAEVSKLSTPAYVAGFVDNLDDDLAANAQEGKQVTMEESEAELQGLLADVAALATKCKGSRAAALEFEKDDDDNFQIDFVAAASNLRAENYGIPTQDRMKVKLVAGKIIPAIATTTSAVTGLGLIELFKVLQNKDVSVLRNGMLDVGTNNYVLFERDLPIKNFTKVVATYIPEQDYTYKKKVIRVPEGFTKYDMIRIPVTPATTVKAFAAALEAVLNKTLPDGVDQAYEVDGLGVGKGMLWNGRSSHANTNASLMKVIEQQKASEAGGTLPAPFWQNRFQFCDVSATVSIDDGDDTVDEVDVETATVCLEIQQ
Put plainly: Leishmania donovani Ubiquitin Activating Enzyme (LdE1). Conditions: 30 µM. The format is functional.

Assay [3] addresses AMP-activated protein kinase, AMPK (Homo sapiens) (UniProt P54646+O43741+P54619+Q9UGJ0+Q9Y478+Q13131+Q9UGI9). The assay is described as follows: AMP-dependent Kinase enzyme assay. An in vitro enzyme assay that detects ADP turnover that is directly proportional to AMPK activity. This uses naive AMPK that is activated during the assay with MK-8722. Conditions: 30 µM. The format is functional.

Assay [4] addresses Sialic acid-binding Ig-like lectin 9 (Homo sapiens) (UniProt Q9Y336). Put plainly: Hs-Siglec9 ALPHAscreen SOP 20170721. Conditions: 10 µM. A general note: In Alpha technology, singlet oxygen from a donor bead excites a nearby acceptor bead.
Assay [5] concerns Trypanosoma cruzi. The assay is described as follows: Trypanosoma cruzi phosphomannomutase and mannose-1-phosphate guanylyltransferase assay. It counts as functional. The note with it: 10 µM.
In assay [6] the target is T2, Arginase-2, mitochondrial (Homo sapiens) (UniProt P78540).
T2 sequence (whole entry): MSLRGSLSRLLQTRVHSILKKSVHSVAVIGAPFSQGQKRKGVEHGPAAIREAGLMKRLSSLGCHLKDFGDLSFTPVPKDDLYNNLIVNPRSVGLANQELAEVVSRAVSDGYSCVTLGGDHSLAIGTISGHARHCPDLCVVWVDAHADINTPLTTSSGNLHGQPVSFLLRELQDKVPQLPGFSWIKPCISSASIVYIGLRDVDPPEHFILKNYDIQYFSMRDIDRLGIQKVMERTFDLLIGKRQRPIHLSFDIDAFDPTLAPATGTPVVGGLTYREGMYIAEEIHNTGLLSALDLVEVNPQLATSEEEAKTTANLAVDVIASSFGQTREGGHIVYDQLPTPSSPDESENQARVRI
Put plainly: in vitro enzyme assay to detect the production of urea directly proportional to the activity of Arginase II. Note: in the data most compounds retested in dose-response had high values. It counts as functional. The note with it: 33.3 µM.

Assay [7] concerns the target T3, Proteasome subunit beta (Trypanosoma cruzi) (UniProt O96673).
T3 sequence (whole entry): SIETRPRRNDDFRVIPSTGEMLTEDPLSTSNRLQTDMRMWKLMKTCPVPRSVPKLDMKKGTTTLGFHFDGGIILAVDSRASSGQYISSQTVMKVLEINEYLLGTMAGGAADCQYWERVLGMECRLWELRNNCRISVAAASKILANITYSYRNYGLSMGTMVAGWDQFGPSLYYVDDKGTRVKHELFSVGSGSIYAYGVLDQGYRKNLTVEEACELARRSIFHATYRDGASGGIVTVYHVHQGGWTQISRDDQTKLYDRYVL
The assay is described as follows: Trypanosoma cruzi proteasome chymotrypsin-like activity (TcProtChymo) assay. Note: in the data most compounds retested in dose-response had high values. Conditions: 9.37 µM. It counts as functional.

Assay [8] has as its system N/A. The assay is described as follows: Trypanosoma cruzi proteasome luciferase counter-screen. It counts as functional. Conditions: 9.37 µM. For orientation: The purpose of a counterscreen is to sort out artefacts and off-target activity.
Assay [9] is filed under the species Homo sapiens. Put plainly: To identify inhibition of the IFN signalling (Jak-Stat) pathway via expression of an eGFP reporter gene under the control of an IFN-stimulated response element (ISRE) containing MxA promoter. The format is functional. The note with it: 30 µM. (Reporter assays use an easily measured gene product as a stand-in for the process of interest.)

Assay [10] addresses T4, Tyrosyl-tRNA synthetase, putative (Trypanosoma cruzi (strain CL Brener)) (UniProt Q4DSP6).
T4 sequence (whole entry): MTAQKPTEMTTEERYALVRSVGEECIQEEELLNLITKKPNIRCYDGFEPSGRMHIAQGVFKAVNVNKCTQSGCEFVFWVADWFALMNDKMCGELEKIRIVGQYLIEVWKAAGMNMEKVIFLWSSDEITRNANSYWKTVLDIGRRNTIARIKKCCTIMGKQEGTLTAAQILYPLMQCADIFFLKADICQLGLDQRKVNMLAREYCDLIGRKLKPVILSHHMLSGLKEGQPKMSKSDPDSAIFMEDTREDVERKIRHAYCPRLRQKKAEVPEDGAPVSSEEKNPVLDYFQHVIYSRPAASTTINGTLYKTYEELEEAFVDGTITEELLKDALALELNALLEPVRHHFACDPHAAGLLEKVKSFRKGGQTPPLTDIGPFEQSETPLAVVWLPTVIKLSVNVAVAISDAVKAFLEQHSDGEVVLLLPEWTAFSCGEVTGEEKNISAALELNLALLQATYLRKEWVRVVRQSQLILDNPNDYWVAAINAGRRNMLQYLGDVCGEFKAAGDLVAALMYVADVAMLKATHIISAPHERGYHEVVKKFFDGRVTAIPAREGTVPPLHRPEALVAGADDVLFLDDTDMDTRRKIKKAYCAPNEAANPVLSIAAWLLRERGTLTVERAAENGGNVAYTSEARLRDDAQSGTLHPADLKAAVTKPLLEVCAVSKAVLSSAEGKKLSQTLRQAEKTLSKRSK
Put plainly: Trypanosoma cruzi tyrosyl tRNA synthetase (TcYRS) _High Tyrosine SOP. Note: in the data most compounds retested in dose-response had high values. It counts as functional. Conditions: 30 µM.

The target in assay [11] is T4, Tyrosyl-tRNA synthetase, putative (Trypanosoma cruzi (strain CL Brener)). Put plainly: Trypanosoma cruzi tyrosyl tRNA synthetase (TcYRS) SOP. It counts as functional. Conditions: 30 µM.
In assay [12] the target is Chromo domain-containing protein 1 (Saccharomyces cerevisiae (strain ATCC 204508 / S288c) (Baker's yeast)) (UniProt P32657). Put plainly: ScCHD-1 Enzyme Inhibition Assay. Note: in the data most compounds retested in dose-response had high values. The note with it: 30 µM. It counts as functional.

Several values for one entry are separate records, joined by “and”; a condition that tells them apart may be missing. Identical values can stand only once. For part of these data: Potency and affinity values are given separately.

Chain of Chromo domain-containing protein 1 (Saccharomyces cerevisiae (strain ATCC 204508 / S288c) (Baker's yeast)) (P32657 whole entry, the tested form may be a part): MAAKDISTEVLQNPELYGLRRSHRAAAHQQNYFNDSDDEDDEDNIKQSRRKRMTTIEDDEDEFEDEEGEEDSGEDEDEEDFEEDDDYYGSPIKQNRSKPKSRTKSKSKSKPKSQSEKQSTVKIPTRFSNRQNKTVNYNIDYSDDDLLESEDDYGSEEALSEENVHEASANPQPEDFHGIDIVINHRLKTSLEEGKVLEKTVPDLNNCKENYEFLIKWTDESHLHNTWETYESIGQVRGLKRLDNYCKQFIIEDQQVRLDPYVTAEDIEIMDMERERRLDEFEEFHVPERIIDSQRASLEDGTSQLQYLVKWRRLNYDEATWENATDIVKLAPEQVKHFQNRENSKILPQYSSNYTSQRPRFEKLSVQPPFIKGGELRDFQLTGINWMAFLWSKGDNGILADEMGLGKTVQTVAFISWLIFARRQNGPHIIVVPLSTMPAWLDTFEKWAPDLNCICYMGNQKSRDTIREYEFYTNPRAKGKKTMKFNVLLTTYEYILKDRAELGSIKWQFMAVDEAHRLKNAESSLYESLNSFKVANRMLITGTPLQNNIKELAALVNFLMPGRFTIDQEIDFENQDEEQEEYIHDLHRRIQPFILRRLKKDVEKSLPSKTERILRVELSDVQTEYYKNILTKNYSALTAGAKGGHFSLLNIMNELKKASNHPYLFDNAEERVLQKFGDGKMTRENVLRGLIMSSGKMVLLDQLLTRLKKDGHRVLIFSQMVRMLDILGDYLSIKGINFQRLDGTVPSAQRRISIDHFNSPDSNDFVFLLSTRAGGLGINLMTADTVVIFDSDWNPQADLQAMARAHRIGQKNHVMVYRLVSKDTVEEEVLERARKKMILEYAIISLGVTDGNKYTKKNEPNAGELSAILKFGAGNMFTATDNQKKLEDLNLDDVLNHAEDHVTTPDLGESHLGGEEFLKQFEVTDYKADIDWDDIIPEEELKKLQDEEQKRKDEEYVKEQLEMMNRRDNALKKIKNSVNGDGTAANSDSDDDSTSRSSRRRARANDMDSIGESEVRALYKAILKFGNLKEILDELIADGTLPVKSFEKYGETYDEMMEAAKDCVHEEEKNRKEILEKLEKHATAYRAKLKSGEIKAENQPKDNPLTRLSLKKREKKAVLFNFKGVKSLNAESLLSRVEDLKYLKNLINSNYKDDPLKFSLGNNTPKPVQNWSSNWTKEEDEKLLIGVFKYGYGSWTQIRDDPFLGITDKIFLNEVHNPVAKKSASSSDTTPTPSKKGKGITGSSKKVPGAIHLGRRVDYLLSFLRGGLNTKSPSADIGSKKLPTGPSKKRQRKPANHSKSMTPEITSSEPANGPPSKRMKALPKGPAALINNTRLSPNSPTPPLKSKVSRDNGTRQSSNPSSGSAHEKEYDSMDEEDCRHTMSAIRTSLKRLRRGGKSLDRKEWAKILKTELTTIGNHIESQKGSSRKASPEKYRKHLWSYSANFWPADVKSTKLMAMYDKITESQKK
Chain of Sialic acid-binding Ig-like lectin 9 (Homo sapiens) (Q9Y336 whole entry): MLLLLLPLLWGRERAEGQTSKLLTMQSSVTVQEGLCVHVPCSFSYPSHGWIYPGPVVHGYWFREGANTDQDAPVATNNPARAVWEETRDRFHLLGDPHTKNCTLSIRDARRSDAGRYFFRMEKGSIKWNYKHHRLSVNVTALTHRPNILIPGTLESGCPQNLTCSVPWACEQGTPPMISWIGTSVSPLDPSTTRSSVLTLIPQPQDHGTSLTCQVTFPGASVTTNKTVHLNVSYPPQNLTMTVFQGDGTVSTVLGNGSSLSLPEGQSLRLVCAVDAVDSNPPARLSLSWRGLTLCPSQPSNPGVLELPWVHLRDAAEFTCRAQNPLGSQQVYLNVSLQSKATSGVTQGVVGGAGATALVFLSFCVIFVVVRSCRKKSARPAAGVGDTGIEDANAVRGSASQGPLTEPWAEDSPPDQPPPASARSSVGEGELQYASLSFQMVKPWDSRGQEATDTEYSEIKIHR
Chain of Protein translocase subunit SecA (Escherichia coli (strain K12)) (P10408 whole entry): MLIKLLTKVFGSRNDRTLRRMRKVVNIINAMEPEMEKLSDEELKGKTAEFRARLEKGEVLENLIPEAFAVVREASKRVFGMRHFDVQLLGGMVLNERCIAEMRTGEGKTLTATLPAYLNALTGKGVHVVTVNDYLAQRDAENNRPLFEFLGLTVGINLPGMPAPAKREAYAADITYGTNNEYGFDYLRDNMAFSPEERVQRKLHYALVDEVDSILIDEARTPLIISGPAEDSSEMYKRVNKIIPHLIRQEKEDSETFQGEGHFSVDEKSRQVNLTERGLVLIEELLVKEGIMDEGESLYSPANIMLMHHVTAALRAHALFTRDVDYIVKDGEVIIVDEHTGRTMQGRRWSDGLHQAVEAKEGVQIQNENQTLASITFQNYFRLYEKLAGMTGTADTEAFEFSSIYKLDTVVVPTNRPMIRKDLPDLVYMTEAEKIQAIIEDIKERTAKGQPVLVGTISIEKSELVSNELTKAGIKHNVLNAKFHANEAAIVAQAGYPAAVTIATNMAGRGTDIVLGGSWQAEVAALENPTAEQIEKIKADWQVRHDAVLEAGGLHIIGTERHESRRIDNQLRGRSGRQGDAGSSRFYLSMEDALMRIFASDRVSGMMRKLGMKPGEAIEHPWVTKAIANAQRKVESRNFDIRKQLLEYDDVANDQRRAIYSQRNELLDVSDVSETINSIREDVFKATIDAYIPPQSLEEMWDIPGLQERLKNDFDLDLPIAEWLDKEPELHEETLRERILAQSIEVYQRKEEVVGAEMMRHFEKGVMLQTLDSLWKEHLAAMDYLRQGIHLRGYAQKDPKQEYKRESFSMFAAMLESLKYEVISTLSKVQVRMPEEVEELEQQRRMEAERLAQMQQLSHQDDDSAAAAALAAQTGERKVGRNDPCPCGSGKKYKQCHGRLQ

On to `CC(C)c1cc2c(O)nc(CSCC(=O)O)nc2s1`, for which the Percent Effect was -4.64% in [1]; 6.67% in assay [2]; 7.73% in assay [3]; 3.74% in [4]; 3.93% in assay [5]; -2.99% in assay [6]. Moreover, the Percent Effect in [7] was 70.5% and 64.5% and 63.5%; in assay [8], 32% and 29.1%; in assay [9], 1.31%; in assay [10] it was 4.23%; in assay [11], 10.3%; in [12] it was -9.79%.

Consider `c1cc(OCc2ccc3c(c2)OCO3)ccc1CNC1CC1`, for which the Percent Effect in assay [1] was 7.84%; in [2] it was 0%; in assay [3], 0.713%; in assay [4], -11.4%; in assay [5], -6.91%; in assay [6], -18.9%. For the same compound, the Percent Effect was 97.3% and 98.3% and 97.4% in assay [7]; 85.2% and 85% in assay [8]; 14.4% in assay [9]; -2.13% in assay [10]; 0% in assay [11]; 38.5% in assay [12].

Turning to `COc1cccc(-c2nc(C)c(C(=O)NC(CO)CCSC)s2)c1` (stereo not given), the Percent Effect is -3.43% in [1]; 1.33% in assay [2]; 7.43% in [3]; 6.12% in assay [4]; -2.36% in assay [5]; -11.4% in [6]. The Percent Effect in assay [7] was 30.1% and 33.3% and 30.7%; in [8] it was 26.5% and 29.5%; in [9], 15.6%; in assay [10], 4.23%; in [11], 7.69%; in assay [12], -7.42%.

`CSC(C)C(=O)NCCCc1cc(N)n(-c2ccccc2)n1` (stereo not given): the Percent Effect in [1] is -3.19%; in [2], -5.48%; in [3], 16.9%; in assay [4], -3.4%; in assay [5] it was -2.15%; in assay [6], -12.3%. Moreover, the Percent Effect in [7] is 74.4% and 84.2% and 83.7%; in assay [8], 46.1% and 47.4%; in assay [9], 14.8%; in assay [10], -1.07%; in assay [11], 0%; in assay [12] it was -2.72%.

With `CN(C(=O)Cc1ccc(NC(=O)NC2CCC2)cc1)c1ccccc1`, the Percent Effect in [1] is -9.26%; in assay [2] it was 5.26%; in assay [3] it was -0.53%; in assay [4], 9.14%; in assay [5], 4.58%; in [6] it was 0%. The Percent Effect is 41.9% and 43.6% and 48.1% in assay [7]; 15.8% and 14.9% in assay [8]; 9.37% in assay [9]; 4.25% in assay [10]; 15.6% in [11]; -19% in assay [12].

On to `CNC(=O)N1CC[C@@H]2CN(Cc3cccnc3)S(=O)(=O)[C@@H]2CC1`, for which the Percent Effect in [1] was -2.59%; in [2], 8.11%; in [3] it was 4.84%; in assay [4], -4.72%; in [5], 1.27%; in assay [6], 0.319%. In addition, the Percent Effect was 11.4% and 31.6% and 11.9% in assay [7]; 5.24% and 4.76% in assay [8]; -15.6% in assay [9]; 0% in assay [10]; 15.4% in assay [11]; 0.163% in assay [12].

Take `Cc1nc(CN2CCCC(N(C)Cc3cscn3)C2)no1` (stereo not given): the Percent Effect was -5.04% in assay [1]; 5.2% in assay [2]; -1.86% in assay [3]; -3.2% in assay [4]; 7.54% in assay [5]; -6.11% in [6]. Besides, the Percent Effect in [7] is 40.2% and 44.8% and 59.4%; in [8], 16.1% and 22%; in assay [9] it was 17.1%; in assay [10], 3.81%; in assay [11] it was 11.8%; in assay [12] it was -17.6%.

As to `Cc1cc(N2CCN(CC(=O)N(C)C)CC2)nc(-c2ccncc2)n1`, the Percent Effect in assay [1] was -6.79%; in assay [2], 23.7%; in assay [3], -6.29%; in [4] it was -5.92%; in [5], 11%; in assay [6], -11.8%. Besides, the Percent Effect in assay [7] is 35.2% and 34.4% and 30.2%; in [8], 18.5% and 14.6%; in assay [9], 5.2%; in [10], 20.2%; in assay [11], 28.6%; in assay [12], -6.26%.

On to `O=C(O)c1ccc(F)c(S(=O)(=O)Nc2ccc(-n3cccn3)c(Cl)c2)c1`, for which the Percent Effect was -5.92% in assay [1]; -2.67% in assay [2]; -7.61% in assay [3]; -0.566% in assay [4]; -2.63% in [5]; 0% in assay [6]. For the same compound, the Percent Effect in assay [7] was 16.3% and 16.5% and 41.1%; in [8], 15.6% and 20.6%; in [9], -13.3%; in assay [10], -1.64%; in [11] it was 1.24%; in assay [12], -4.16%.

Regarding `Cc1noc(NC(=O)c2ccc(OC(F)(F)F)cc2)n1`, the Percent Effect is -1.74% in [1]; 18.4% in assay [2]; -0.843% in assay [3]; 1.75% in assay [4]; 2.52% in [5]; -4.68% in assay [6]. In addition, the Percent Effect in assay [7] is 75.9% and 76.1% and 72%; in assay [8] it was 32.7% and 35.8%; in assay [9], 75.7%; in assay [10] it was 15.3%; in assay [11] it was 28.4%; in [12] it was -3.4%.
